LMNA splice mod = LMNA splicing modulation; Potency, µM (titrated, usually from 46.1 µM), usual class: inhibitors; HeLa LMNA splicing GFP/RFP minigene ratio, 48 h; 200,000 tested, 0.01% active; active = well fitted inhibition curve with a large enough effect in the signal ratio, with a control signal flat, not every such curve was filed as active; inconclusive = small, poorly fitted or top-dose-only effect, or effect the other way, or a change in a side signal; the % refers to the signal ratio
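S3 HeLa stable clones carrying a lamin A-EGFP splicing minigene plus DsRed2 were seeded at 600 cells/well in Opti-MEM with 2% FBS, pin-dosed and incubated 48 h at 37°C. Acumen cytometry (488 nm) gave the GFP/RFP total-intensity ratio.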
ALOX12 inhib = blocks human 12-lipoxygenase activity | purified 12-hLO, xylenol orange hydroperoxide absorbance | Potency, µM (highest dose often 57.1 µM), actives largely listed as inhibitors | 150,000 tested, 0.12% active | AID 1452; active = well fitted inhibition curve with a large enough effect; inconclusive = small, poorly fitted or top-dose-only effect; also: nearly all actives have a fitted effect of over 55% in size
Target sequence (P18054 whole entry, looked up): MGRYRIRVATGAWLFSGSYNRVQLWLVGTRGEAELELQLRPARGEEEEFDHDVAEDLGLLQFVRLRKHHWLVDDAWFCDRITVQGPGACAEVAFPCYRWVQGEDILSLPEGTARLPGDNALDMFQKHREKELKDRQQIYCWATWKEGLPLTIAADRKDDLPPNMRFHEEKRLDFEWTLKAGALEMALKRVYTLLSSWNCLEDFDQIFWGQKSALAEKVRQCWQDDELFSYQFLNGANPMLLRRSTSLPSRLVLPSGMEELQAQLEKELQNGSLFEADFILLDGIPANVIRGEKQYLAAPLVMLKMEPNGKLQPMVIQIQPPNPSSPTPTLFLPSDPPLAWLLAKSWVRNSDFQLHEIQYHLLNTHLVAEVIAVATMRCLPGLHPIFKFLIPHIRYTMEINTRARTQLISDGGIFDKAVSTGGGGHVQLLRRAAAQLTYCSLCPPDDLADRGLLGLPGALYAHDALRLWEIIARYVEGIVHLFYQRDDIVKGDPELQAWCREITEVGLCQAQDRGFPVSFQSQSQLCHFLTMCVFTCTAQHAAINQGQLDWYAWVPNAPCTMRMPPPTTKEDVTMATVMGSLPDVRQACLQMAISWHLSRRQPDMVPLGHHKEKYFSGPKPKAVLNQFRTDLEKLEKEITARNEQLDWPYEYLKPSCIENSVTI
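Hydroperoxide formation by human 12-lipoxygenase from 40 uM arachidonic acid was followed colorimetrically via ferric-xylenol orange complex, using the 573/405 nm absorbance ratio. Enzyme concentration was 150 nM, with 30 min reaction at room temperature.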
PNC assembly inh = perinucleolar compartment assembly inhibition. PC3M PTB-GFP, PNC prevalence imaging, 16 h; active compounds read low. activity change (PNC), negative = inhibition, % at 10 µM. 140,000 tested, 3.1% active. AID 2417;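 active = readout at or below -70, meaning at least 70% loss of cells showing the perinucleolar compartment, a nuclear body marking cancer cells; inconclusive = readout between -30 and a set limit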
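Read-out is percentage of cells bearing a perinucleolar compartment, from automated 20x imaging of fixed, Hoechst-stained PC3M PTB-GFP cells. Cells were seeded 4 h, then exposed 16 h to compound (23 nl of library stock) in duplicate plates.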
ALDH1A1 inh = ALDH1A1 (human) enzyme inhibition. P00352. Purified ALDH1A1, NADH fluorescence, propionaldehyde substrate. Potency, µM (highest dose often 75.3 µM), usual class: inhibitors. 220,000 tested, 7.3% active. AID 1030
HPGD block = inhibitors of human 15-hydroxyprostaglandin dehydrogenase (HPGD) | P15428 | purified HPGD, NADH fluorescence kinetic, PGE2 substrate | Potency, µM, hits mostly inhibitors | 150,000 tested, 4.3% active | AID 894
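NADH formation kinetics: reaction with 30 uM PGE2 and 1 mM NAD+ (final), 20 nM enzyme, Tris-HCl pH 8 with Tween 20, after 15 min compound preincubation at room temperature. Fluorescence change, last versus first of five reads.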
Numbers stand for hits; - = inactive; ? = inconclusive; . = no result shown; [ ] = another dose, or the depositor's remark. Hits are enriched below; roughly 10% of the tested compounds scored in any of these assays. Unless noted, calls follow the shape of the dose curve; as a rule, active = well fitted inhibition curve with a large enough effect (not every such curve was filed as active); inconclusive = small, poorly fitted or top-dose-only effect, or another doubt; inactive = no such curve, though single readings can be large or run the other way.

SMILES	LMNA splice mod	ALOX12 inhib	PNC assembly inh	ALDH1A1 inh	HPGD block
CC(C)N(c1ccccc1)c1ccc(NC(=O)CCl)cc1	?	.	.	0.4µM	.
N#C/C(=C\c1ccc(N2CCOCC2)cc1)c1ccccc1	?	-	-	?	-
CN(C)C(=O)N1CCC(C(=O)NCc2ccccc2Cl)CC1	-	-	-	-	-
Fc1c(F)c(F)c(CSc2nc3ccccc3[nH]2)c(F)c1F	-	-	-	-	-
O=C(Nc1cccs1)Nc1ccccc1Cl	-	?	-82.3	?	?
CC1CCCCC1NC(=O)C1CCN(C(=O)c2sccc2-n2cccc2)CC1 (centres undefined)	-	-	?	1.1µM	-
O=C1N/C(=C/c2ccc(N3CCOCC3)o2)C(=O)N1c1cccc(Cl)c1	?	.	.	18µM	.
CCOc1ccc(C(=O)N2CCCC2)cc1	-	-	-	-	7.9µM
COCCNC(=S)Nc1ccccc1[N+](=O)[O-]	.	.	.	-	.
COc1cc(C(=O)Nc2ccc(S(=O)(=O)N3CCc4ccccc43)cc2)cc(OC)c1OC	-	-	-	?	-
COc1cccc(C2c3c(oc4ccccc4c3=O)C(=O)N2CCCN2CCOCC2)c1 (centres undefined)	-	-	?	?	-
COCCN(CCOC)C(=O)c1ccc(Cc2nc3ccccc3[nH]2)cc1	.	-	.	-	-
Cc1cccc(OCCCC(=O)NC(C)C)c1	-	-	-80	-	-
COC(=O)c1ccc(NC(=O)CN2C(=O)CNC2=O)cc1	-	-	-	18µM	-
C=CC(C1=CC(=O)C(OC)=C(OC)C1=O)c1ccccc1 (centres undefined)	?	?	.	-	20µM
O=C(NP(=O)(N1CCOCC1)N1CCOCC1)C1=C(N2CCOCC2)/C(=C\c2ccccc2)CC1	?	.	.	3.5µM	.
CCCOc1ccc(C(=O)Nc2cc(-c3nn4c(C)nnc4s3)ccc2C)cc1	-	-	-	-	1.3µM
Cc1noc(C)c1C(=O)N1CCC[C@@]2(CCN(Cc3ccc(C#N)cc3)C2)C1	.	-	.	-	-
Cc1c(C(=O)N2CCC(Cc3ccccc3)CC2)sc2ncnc(N3CCC(C)CC3)c12	.	.	.	-	.
COc1ccc(C(=O)N2CCN(c3cccc(Cl)c3)CC2)cc1	-	-	-	-	-
COc1ccc(-c2nc3c(c4c2CC(C)OC4)CN(CCC(C)C)CC3)cc1 (centres undefined)	.	.	.	-[13.5 µM]	.
CCC(=O)c1ccc(OCC(O)CN2CCOCC2)cc1 (centres undefined)	-	-	?	-	-
COc1ccc(OC)c(Nc2cc(C)nc3nc(C)nn23)c1	?	-	-	-	2µM
CCOc1ccc(NC(=O)CN2C(=O)C3(SCC(=O)N3c3ccc(F)cc3)c3ccccc32)cc1 (centres undefined)	-	.	.	.	.
Cc1ccc2nc(C3CCN(CC(=O)Nc4ccc5c(c4)OCCO5)CC3)[nH]c2c1	-	-	-	22µM	-
SMILES	LMNA splice mod	ALOX12 inhib	PNC assembly inh	ALDH1A1 inh	HPGD block
O=C(N/N=C/c1sc(=O)n(-c2ccccc2)c1Cl)c1ccccc1	-	-	-	16µM	-
NC(Cc1ccc(O)c(O)c1)C(=O)O (centres undefined)	.	-	.	?	?
C=CCn1c(=O)/c(=C/c2ccc(O)cc2)s/c1=C(/C#N)c1nnc2n1CCCCC2	-	-	-	?	-
O=C(NC(=S)NN1CCCCC1c1cccnc1)c1ccc(Cl)cc1Cl (centres undefined)	.	.	.	-	.
CCOC(=O)c1c(NC(=O)CCc2ccc(CC)o2)sc(C)c1C	-	-	-	?	?
CCCCCC[C@@H]([C@H](C)O)n1cnc2c(N)ncnc21	.	-	.	.	.
N=c1c2c(-c3ccccc3)c(-c3ccccc3)n(Cc3ccco3)c2ncn1CCCN1CCOCC1	?	.	.	-	.
Cn1c(COc2ccccc2)nnc1SCCSc1nnc(COc2ccccc2)n1C	-	-	-	-	-
CC(C)(C)c1nnc(SCC(=O)c2ccccc2)n(N)c1=O	?	-	-114	-	25µM
CCN(CC)c1ccc(NC(=O)c2cc(C)nc3c2c(C)nn3-c2ccc(C)cc2)c(C)c1	-	.	.	.	.
CCOc1ccccc1NC(=O)C(OC(=O)c1ccc(CC)cc1)c1ccccc1 (centres undefined)	-	-	-	?	-
COc1cccc(-n2cc(C(=O)Nc3cc(OC)c(OC)c(OC)c3)c3ccccc3c2=O)c1	-	.	.	.	.
COc1ccc(CNC(=O)CN(C(=O)Cn2nnc(-c3ccccc3F)n2)c2ccc(C)cc2)cc1	.	.	.	8.9µM	.
O=C(O)c1ccc(CN2C(=O)CSC2=S)cc1	?	-	?	13µM	-
COc1ccc(-c2nnc3n2N(C(C)=O)C(c2ccc(Cl)c(Cl)c2)=C(C(C)=O)S3)cc1	-	.	.	.	.
COc1ccc(N2C(N)=C(C#N)C(c3ccsc3)C3=C2CCCC3=O)c(OC)c1 (centres undefined)	?	-	-109.0	-	-
CN(C)c1ncc2ncc(=O)n(Cc3ccc(F)cc3)c2n1	.	-	.	?	?
Cc1cc(C)nc(N/N=C/C2=C(N3CCOCC3)C(=C/c3ccccc3)/CC2)n1	-	-	-	-	18µM
Cc1ccc(C)c(-n2nnnc2SCC(=O)Nc2cccc(-c3nnc4n3CCCCC4)c2)c1	?	-	-	7.1µM	-
Cc1nnsc1C(=O)Oc1ccc(C#N)cc1	-	.	.	.	.
CON(C)S(=O)(=O)c1ccc2c(c1)N(Cc1ccc(C)cc1)C(=O)C1CCCN21 (centres undefined)	-	.	.	10µM	.
CCOc1cccc(N2C(=O)CC(N3CCC(C(N)=O)(N4CCCCC4)CC3)C2=O)c1 (centres undefined)	-	-	-	25µM	-
CC(C)(C)C(=O)NC1CC(=O)N(c2ccc3c(c2)OCCO3)C1 (centres undefined)	-	.	.	.	.
O=C1OC(c2ccccc2)=C/C1=C/N1CCOCC1	?	-	-	7.94µM	-
COc1cc(C=O)ccc1OCc1ccc(Cl)nc1	.	.	.	5.01µM	.
SMILES	LMNA splice mod	ALOX12 inhib	PNC assembly inh	ALDH1A1 inh	HPGD block
Nc1nc(SCC(=O)Nc2ccccc2Sc2ccccc2)n[nH]1	?	-	-111.3	?	-
Cc1ccc(NC(=O)CSc2nnc(-c3ccco3)c(-c3ccco3)n2)cc1	?	?	-	3.16µM	11.2µM
COc1cc2c(cc1OC)C(C1C(=O)CCCC1=O)N(C(=O)CCl)CC2 (centres undefined)	-	-	?	?	-
COc1cccc(CNC(=O)CN2N=C(c3ccc(C)cc3)CCC2=O)c1	-	.	.	.	.
Cc1ccccc1OCc1nc2ccccc2c(=O)n1/N=C/c1cn[nH]c1-c1ccc(Br)cc1	?	-	?	-	32µM
Cc1ccc(S(=O)(=O)N2CCOCC2)cc1NC(=O)c1cc2c(s1)CCC2	-	-	-	?	-
COCc1cc(Sc2ccc(Br)cc2)nc(-c2ccccc2)n1	?	-	-	-	-
O=C(NCc1ccccc1F)C1CCN(C(=O)c2sccc2-n2cccc2)CC1	.	.	.	2.5µM	.
Cc1nonc1C1CCCN1Cc1cn[nH]c1-c1ccc(-c2ccccc2)cc1 (centres undefined)	.	.	.	7.1µM	.
COc1cccc(Nc2ncc3nc(-c4cccs4)c(=O)n(-c4ccccc4)c3n2)c1	?	.	.	-	.
